Experimental findings from the antibiotic and cytotoxicity screens of Wong et al. (2023) are described below.

In all, about 39,000 compounds went through this assay and about 3,300 (8.5%) were called active. Shown is part of a subset that was picked to be rich in actives.

This experiment deals with HepG2. Description: cytotoxicity call (relative viability < 0.9). As to conditions: 10 µM.
For `C[C@@H]1CN([C@@H](C)CO)C(=O)c2cc(NC(=O)NC3CCCCC3)ccc2O[C@@H](C)CCCCO[C@H]1CN(C)S(=O)(=O)c1cccs1`, the cytotoxicity call was “inactive”.

For the compound `COc1ccc(S(=O)(=O)Nc2ccc3c(c2)C(=O)N([C@@H](C)CO)C[C@H](C)[C@H](CN(C)Cc2ccc4c(c2)OCO4)OCCCC[C@@H](C)O3)cc1`, the cytotoxicity call is “inactive”.

As for `C[C@H](CO)N1C[C@H](C)[C@@H](CN(C)Cc2ccc(C(=O)O)cc2)Oc2ccc(NC(=O)c3ccncc3)cc2C1=O`, the cytotoxicity call is “inactive”.

Regarding `O=C1c2ccccc2[C@](Cc2ccccc2I)(C(=O)NCCN2CCOCC2)[C@H](c2ccc(CO)cc2)N1C1CCCCC1`, the cytotoxicity call is “active”.

Turning to `C[C@@H]1CN([C@@H](C)CO)C(=O)c2cc(NC(=O)Nc3ccccc3)ccc2O[C@@H]1CN(C)C(=O)Nc1cccc2ccccc12`, the cytotoxicity call was “inactive”.

For `C[C@@H]1O[C@@H](O[C@@H]2[C@@H](O)[C@H](C)O[C@@H](OC[C@H]3O[C@@H](Oc4c(-c5ccc(O)c(O)c5)oc5cc(O)cc(O)c5c4=O)[C@@H](O)[C@@H](O)[C@@H]3O)[C@@H]2O)[C@H](O)[C@H](O)[C@H]1O`, the cytotoxicity call is “inactive”.

Consider `C[C@H]1CN([C@@H](C)CO)C(=O)c2cccc(NC(=O)Nc3cccc4ccccc34)c2O[C@@H]1CN(C)C(=O)Nc1ccc(C(F)(F)F)cc1`, for which the cytotoxicity call is “active”.

Turning to `COCC(=O)N1C[C@H](C)[C@@H](OC)CN(C)C(=O)c2cc(NC(=O)c3ccc(OC)cc3)ccc2OC[C@H]1C`, the cytotoxicity call was “inactive”.

Consider `O=C(O)CNS(=O)(=O)c1ccccc1F`, for which the cytotoxicity call is “inactive”.

Regarding `O=C(C[C@H]1CC[C@@H]2[C@H](COC[C@H](O)CN2C(=O)C2CC2)O1)NCc1ccncc1`, the cytotoxicity call is “inactive”.

Consider `C=CCNC(=O)[C@H]1[C@@H]2C(=O)O[C@@H](c3ccccc3)[C@@H](c3ccccc3)N2[C@@H](c2ccccc2OCCO)[C@]12C(=O)N(C(=O)OCCOC)c1ccc(C#CC3(O)CCCCCC3)cc12`, for which the cytotoxicity call is “active”.

For `CC(C)NC(=O)N(C)C[C@H]1OCCCC[C@H](C)Oc2ccc(NC(=O)Nc3ccc(C(F)(F)F)cc3)cc2C(=O)N([C@@H](C)CO)C[C@H]1C`, the cytotoxicity call is “inactive”.

For `COc1ccc(S(=O)(=O)Nc2ccc3c(c2)C(=O)N([C@H](C)CO)C[C@@H](C)[C@H](CN(C)S(=O)(=O)c2ccc(Cl)cc2)OCCCC[C@@H](C)O3)cc1`, the cytotoxicity call is “inactive”.

With `CNC[C@@H]1OCCCC[C@H](C)Oc2ccc(NC(=O)Nc3ccc(C(F)(F)F)cc3)cc2C(=O)N([C@H](C)CO)C[C@H]1C`, the cytotoxicity call is “inactive”.

Regarding `CC(C)[Si]1(C(C)C)OCc2cc(-c3ccc(-c4ccc(Cl)c(Cl)c4)o3)nc(-c3ccc(Oc4ccccc4)cc3)c21`, the cytotoxicity call is “inactive”.

Consider `C[C@@H]1CN([C@@H](C)CO)C(=O)c2cc(C#CCc3ccccc3)cnc2O[C@@H]1CN(C)CC1CCOCC1`, for which the cytotoxicity call is “inactive”.

`C[C@@H]1CN([C@H](C)CO)C(=O)c2cccc(NC(=O)c3nc4ccccc4s3)c2O[C@@H]1CN(C)S(=O)(=O)c1cn(C)cn1`: the cytotoxicity call was “inactive”.

In the case of `C[C@@H]1CCCCO[C@H](CN(C)Cc2ccc(Cl)c(Cl)c2)[C@@H](C)CN([C@@H](C)CO)C(=O)c2cc(NS(=O)(=O)c3ccc(F)cc3)ccc2O1`, the cytotoxicity call was “inactive”.

For the compound `Cc1ccc(S(=O)(=O)Nc2ccc3c(c2)CC(=O)N([C@@H](C)CO)C[C@@H](C)[C@H](CN(C)S(C)(=O)=O)O3)cc1`, the cytotoxicity call is “inactive”.

For `C[C@@H]1CN([C@@H](C)CO)C(=O)c2cc(NS(=O)(=O)c3ccc(Cl)cc3)ccc2O[C@@H](C)CCCCO[C@H]1CN(C)S(=O)(=O)c1ccc(Cl)cc1`, the cytotoxicity call is “inactive”.

Consider `O=C(C[C@@H]1C[C@H]2c3cc(NC(=O)Cc4ccncc4)ccc3O[C@H]2[C@@H](CO)O1)NCc1cccc(F)c1`, for which the cytotoxicity call was “inactive”.

For the compound `C[C@H]1CN([C@@H](C)CO)C(=O)Cc2cc(NC(=O)Nc3ccccc3)ccc2O[C@H]1CN(C)Cc1ccc(C(=O)Nc2ccccc2N)cc1`, the cytotoxicity call was “inactive”.

Regarding `C[C@H](CO)N1C[C@H](C)[C@@H](CN(C)C(=O)C2CCCCC2)Oc2cc(C#Cc3ccncc3)ccc2S1(=O)=O`, the cytotoxicity call was “active”.

With `C[C@@H]1CCCCO[C@H](CN(C)S(=O)(=O)c2ccc(Cl)cc2)[C@H](C)CN([C@@H](C)CO)C(=O)c2cc(NC(=O)C3CCCCC3)ccc2O1`, the cytotoxicity call was “inactive”.

As for `COc1ccc(NC(=O)Nc2ccc3c(c2)C(=O)N([C@@H](C)CO)C[C@H](C)[C@H](CN(C)CC2CCCCC2)OCCCC[C@@H](C)O3)cc1`, the cytotoxicity call was “inactive”.

As for `O=C(C1CC1)N1CCN(c2ncccn2)CC1`, the cytotoxicity call is “inactive”.

`CC1(N)CCN(c2cccnc2NC(=O)c2nc(-c3ncccc3C(F)(F)F)cnc2N)CC1`: the cytotoxicity call was “inactive”.

Regarding `C[C@H](CO)N1C[C@H](C)[C@@H](CN(C)C(=O)Nc2ccc(N3CCCCC3)cc2)OCc2cnnn2CCCC1=O`, the cytotoxicity call is “inactive”.

Turning to `Cc1cc(CCC[C@H](CC(=O)NO)C(=O)N[C@H](C(=O)N[C@H](C)c2ccccc2)C(C)(C)C)ccc1-c1ccccc1`, the cytotoxicity call was “active”.

In the case of `C[C@H]1CN([C@@H](C)CO)C(=O)Cc2cc(NC(=O)Cn3cnnn3)ccc2O[C@H]1CN(C)C(=O)Nc1ccc2c(c1)OCO2`, the cytotoxicity call is “inactive”.

For `CC(C)(C)NC(=O)[C@@H]1CN(Cc2cccnc2)CCN1C[C@@H](O)C[C@@H](Cc1ccccc1)C(=O)N[C@@H]1c2ccccc2C[C@@H]1O`, the cytotoxicity call was “inactive”.

As for `CCN(CC)CCN(Cc1ccc(-c2ccc(C(F)(F)F)cc2)cc1)C(=O)Cn1c(SCc2ccc(F)cc2)nc(=O)c2c1CCC2`, the cytotoxicity call was “active”.

In the case of `CC(C)NC(=O)N(C)C[C@H]1OCc2cnnn2CCCC(=O)N([C@H](C)CO)C[C@H]1C`, the cytotoxicity call was “inactive”.

In the case of `OCCNC(=S)Nc1ccccc1`, the cytotoxicity call is “inactive”.

As to `COc1ccccc1C#Cc1ccc2c(c1)O[C@@H](CN(C)Cc1ccncc1)[C@H](C)CN([C@H](C)CO)S2(=O)=O`, the cytotoxicity call was “inactive”.

On to `Cc1ccc(S(=O)(=O)N(C)C[C@H]2Oc3ccc(NS(C)(=O)=O)cc3C(=O)N([C@H](C)CO)C[C@@H]2C)cc1`, for which the cytotoxicity call is “inactive”.

Consider `C[C@@H]1CN([C@H](C)CO)C(=O)Cc2cc(NC(=O)Nc3ccc(F)cc3)ccc2O[C@H]1CN(C)Cc1ccc(C(F)(F)F)cc1`, for which the cytotoxicity call was “active”.

On to `C[C@H](CO)N1C[C@H](C)[C@@H](CN(C)Cc2ccccc2)OCCCC[C@H](C)Oc2ccc(NS(=O)(=O)c3cccs3)cc2C1=O`, for which the cytotoxicity call was “inactive”.

Regarding `C[C@H]1CN([C@@H](C)CO)C(=O)c2cc(C#CC3(O)CCCC3)cnc2O[C@H]1CN(C)S(=O)(=O)c1ccc(F)cc1`, the cytotoxicity call is “inactive”.
